Source: PubChem BioAssay (National Center for Advancing Translational Sciences (NCATS))
The list is not random: actives were taken first. Their share in the collection is about 19%.
uPA surface inh = inhibitors of cell surface uPA generation | cell surface uPA generation assay, qHTS | Potency, µM (series often up to 38.3 µM), without a hit: at the top dose activity change, negative = inhibition, actives largely listed as inhibitors | 330,000 compounds, 0.31% hits; active = well fitted inhibition curve with a large enough effect; inconclusive = small, poorly fitted or top-dose-only effect; inactive = no such curve, though single readings can be large or run the other way; tested in mouse RAW 264.7 cells; also: potency is read from the fitted curve at half-maximal effect; nearly all actives have a fitted effect of over 55% in size
HT1080NT lethal = kills 2HG-producing HT-1080-NT fibrosarcoma cells; Potency, µM (doses to about 46.1 µM), for the others: at the top dose activity, negative = less viability, hits mostly cytotoxic; HT-1080-NT fibrosarcoma viability, CellTiter-Glo ATP luminescence, 48 h; 360,000 compounds, 1.6% hits;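 also: NT is the 2HG producing partner of a matched IDH1 knockdown line; potency is read from the fitted curve at half-maximal effect; 0% = DMSO-treated cells and -100% = media-only wells without cells; nearly all actives have a fitted effect of over 55% in size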
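Read-out is CellTiter-Glo luminescence after 10 minutes at room temperature, following 48 hours' compound treatment of HT-1080-NT cells (750 cells/well, RPMI, 5% FBS, 37 degrees C).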
DT40 TDP1 no CPT = qHTS for Inhibitors of human tyrosyl-DNA phosphodiesterase 1 (TDP1): qHTS in cells in absence of CPT | 420,000 compounds, 15% hits | DT40 Tdp1-/- hTDP1 cells, no CPT, ATP luminescence, 48 h | Potency, µM (highest dose often 46.2 µM), inactives show at the top dose activity change, negative = growth inhibition, hits mostly inhibitors; also: potency is read from the fitted curve at half-maximal effect; nearly all actives have a fitted effect of over 55% in size
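Seeded 400 DT40-hTDP1 cells/well (vehicle DMSO, no 20 nM CPT); pinned compounds; ≥48 hr at 37 °C; CellTiter-Glo luminescence as viability measure.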
HT1080 IDH1KD tx = toxicity to HT-1080 IDH1 knockdown cells (counter line); 360,000 compounds, 2% hits; HT-1080 IDH1 knockdown viability, ATP luminescence, 48 h; AID 686971; Potency, µM (doses to about 46.1 µM), for the others: at the top dose activity, negative = toxicity, usual class: cytotoxic;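 also: potency is read from the fitted curve at half-maximal effect; 0% = DMSO wells and -100% = cell-free medium wells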
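Using the IDH1-knockdown HT-1080 line run in the same batch and compound series as the NT line, viability after 48 h at 37 °C was determined by CellTiter-Glo luminescence and expressed as % activity.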
TDP1 cell CPT = growth inhibition of DT40 Tdp1-/-;hTDP1 cells with camptothecin (screen for TDP1 inhibitors). chicken DT40 Tdp1-/-;hTDP1 cells + 20 nM CPT, ATP luminescence, 48 h. 420,000 compounds, 12% hits. Potency, µM (highest dose often 46.2 µM), without a hit: at the top dose activity change, negative = growth inhibition, most hits filed as inhibitors; also: potency is read from the fitted curve at half-maximal effect; nearly all actives have a fitted effect of over 55% in size
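Chicken DT40 Tdp1-/- cells stably complemented with human TDP1 were seeded at 400 cells/well in medium containing 20 nM camptothecin, exposed to pin-transferred compounds, and grown at 37 °C for at least 48 hr. Viability was read as ATP luminescence.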
IL1B secr inh = inflammasome signaling inhibition, IL-1 beta readout. THP-1 LPS/ATP IL-1B secretion, AlphaLISA, 16 h; hits give low values. activity change, % at 57.5 µM. AID 743279. 360,000 compounds, 4.7% hits; in the data active = activity change below about -50%; inconclusive = mostly about -30% to -49%
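Secreted IL-1B measured by AlphaLISA bead assay after 16 h compound exposure of THP-1 cells; compounds (final up to 57.5 uM) added 1 h before LPS (250 ng/mL) and ATP (1.25 mM) stimulation; lower signal means less secretion.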
Numbers without * were called inactive; ? = inconclusive; / = no result given; [ ] = remark or other dose. Unless noted, calls follow the shape of the dose curve; as a rule, active = well fitted curve in the direction sought with a large enough effect; inconclusive = small, poorly fitted or top-dose-only effect, or another doubt; inactive = no such curve, though single readings can be large; an effect the other way counts as inactive or inconclusive. Unless noted, % is scaled to controls: 0 for no effect and ±100 for the full control effect.

SMILES	uPA surface inh	HT1080NT lethal	DT40 TDP1 no CPT	HT1080 IDH1KD tx	TDP1 cell CPT	IL1B secr inh
COC(=O)c1ccccc1NC(=O)Cn1c(=O)n(CCCC(=O)NCCc2ccc(OC)c(OC)c2)c(=O)c2ccccc21	/	/	-8.1%	/	-6.4%	/
Cc1ccsc1C(=O)Nc1ccc2c(c1)OCCO2	-8.8%	-10.3%	?	-27.9%	?	35.5
Cc1c(CCC(=O)NCc2ccc(F)cc2)c(=O)oc2cc(O)ccc12	/	/	-20.1%	/	-4.8%	/
O=[N+]([O-])c1ccccc1/C=N\N1CCN(c2ccccc2)CC1	-4.1%	8.0%	?	9.1%	0.4%	-18.8
COc1ccc2c(c1)c(=O)c(S(=O)(=O)c1ccc(C)cc1)cn2Cc1ccccc1C	/	/	18.4µM*	/	?	/
Cc1cc(C(=O)CSc2nnnn2C)c(C)n1CCc1ccc(F)cc1	-3.5%	?	-5.6%	?	4.2%	25.6
CC(CNC(=O)C1CCN(C(=O)N2CCOc3ccc(Cl)cc32)CC1)c1ccccc1 (configuration not stated)	/	/	16.4µM*	/	?	/
Cc1cccc(NC(=O)CSc2ccc(-c3ccco3)nn2)c1C	0.2%	2.7%	-38.4%	1.5%	14.3%	-23.0
O=C(Cc1ccc([N+](=O)[O-])cc1)N1CCCCCC1	1.9%	13.7%	?	-3.0%	-9.9%	-13.6
Cc1cc(C(=O)CSc2nncs2)c(C)n1-c1c(C)n(C)n(-c2ccccc2)c1=O	0.6%	6.5%	-2.4%	4.8%	3.4%	21.1
COc1ccc(-c2cc(C(F)F)n3ncc(C(=O)NCC4CCCO4)c3n2)cc1 (configuration not stated)	1.9%	?	?	?	?	-21.0
COc1cc2c(cc1OC)C(c1c(Cl)cccc1Cl)=NCC2	/	-28.6%	0.231µM*	?	0.259µM*	8.9
Cc1cc(N2CCOCC2)nc2ccc(NC(=S)NCCC(C)C)cc12	-8.4%	-6.9%	20.6µM*	?	18.4µM*	-50.5*
O=C(CSc1nc(Nc2ccccc2)nc(N2CCOCC2)n1)Nc1ccc2c(c1)OCCO2	7.4%	9.1%	-27.3%	-6.6%	-26.2%	?
CCN(CC)C(=S)SCC(=O)c1ccc(Br)cc1	0.2%	-0.9%	23.1µM*	0.0%	-3.7%	-1.7
O=C1Nc2ccccc2-n2nnnc2C1N1CCN(CCN2CCOCC2)CC1 (configuration not stated)	/	9.1%	1.9%	22.0%	3.4%	25.0
CCc1cc(=O)oc2c(CNCc3ccc(OC)cc3OC)c(O)c(Cl)cc12	2.1%	16.2%	-13.5%	10.0%	12.4%	39.4
CC(C)N(C(=O)COC(=O)c1ccccc1C(=O)c1ccc(Cl)c([N+](=O)[O-])c1)C(C)C	/	18.4µM*	?	20.6µM*	?	-102.4*
COc1cccc(-c2nc(SCC(=O)NC3CCCC3)c(-c3ccc(F)cc3)[nH]2)c1	/	/	20.6µM*	/	?	/
Cc1ccc(CNC(=O)c2oc3ccc(S(=O)(=O)N4CCC(C)CC4)cc3c2C)cc1	/	/	16.4µM*	/	?	/
Cc1ccc(C(C(=O)NCC2CCCO2)N(C(=O)c2snc(C(N)=O)c2N)c2ccc(F)cc2)o1 (configuration not stated)	-4.4%	5.4%	?	1.0%	-16.9%	-1.7
CCC(c1nnnn1C1CCCC1)N1CCN(C/C=C/c2ccccc2)CC1 (configuration not stated)	/	12.7%	?	1.5%	?	7.2
OCCCNc1ncnc2c1ncn2[C@H]1CN(Cc2ccc3c(c2)OCO3)C[C@@H](CO)O1	/	13.1%	-2.6%	1.5%	?	10.6
COC(=O)[C@]1(C)N[C@H](c2ccc(SC3CCCCC3)c(OC)c2)[C@@H]2C(=O)N(C)C(=O)[C@@H]21	0.0%	6.2%	11.6µM*	-0.9%	?	1.6
COc1ccc(CCNC(=O)c2ccc(Cn3c(=O)c4ccccc4n(Cc4cccc(Cl)c4)c3=O)cc2)cc1OC	/	/	10.3µM*	/	20.6µM*	/
SMILES	uPA surface inh	HT1080NT lethal	DT40 TDP1 no CPT	HT1080 IDH1KD tx	TDP1 cell CPT	IL1B secr inh
COc1ccc(Nc2nc(N3CCN(S(C)(=O)=O)CC3)nc3ccccc23)c(OC)c1	-0.3%	-16.1%	?	-10.8%	?	15.9
CCOc1ccc(CCN2C(=O)C(=O)N([C@@H](Cc3ccccc3)CN3CCC[C@H]3CN3C(=O)C(=O)NC[C@@H]3Cc3ccccc3)C[C@@H]2CC(C)C)cc1	/	-6.7%	18.4µM*	1.4%	?	-79.5*
C=CCn1c(SCC(=O)N(C)C)nc2sc3c(c2c1=O)CCC3	-9.1%	-2.8%	?	0.0%	?	30.6
CCNc1ncc2nc(C)c(=O)n(Cc3cccc(OC)c3)c2n1	/	/	?	/	-1.6%	/
CC(C)C1C(=O)N(Cc2cn(CCC3OCCO3)nn2)CCS(=O)(=O)N1Cc1ccc(-c2ccccc2Cl)cc1 (configuration not stated)	/	?	14.6µM*	?	16.4µM*	?
COc1cccc2c1cc1c(=O)n(CC(=O)NCCCN3CCCCC3)nc(C)n12	4.1%	0.8%	-4.0%	0.0%	14.5%	12.8
CCCNC(=O)C1(C)CCCN(C(=O)c2ccc(OC(F)F)cc2)C1 (configuration not stated)	/	25.7%	2.8%	?	2.9%	-1.0
Cc1cc(C)c(S(=O)(=O)N2CCCC(C(=O)NC3CCCC3)C2)c(C)c1 (configuration not stated)	-7.4%	-15.7%	20.6µM*	-12.6%	?	8.2
COc1ccc(-c2cnc3c(NC(C)=O)cc(-c4ccc(C(=O)NC5CC5)cc4)cn23)cc1OC	/	-27.3%	23.1µM*	-21.3%	23.1µM*	0.0
CCC(C(=O)Nc1ccc(C(C)=O)cc1)n1cnc2nc3c(cc2c1=O)CCCC3 (configuration not stated)	/	/	?	/	-23.4%	/
Cc1nc(NCc2ccccc2)c2cc[nH]c2n1	-14.1%	1.9%	11.6µM*	-0.1%	?	-14.1
O=C(COC(=O)c1ccco1)c1ccc(Cl)cc1	-8.4%	-1.0%	1.3µM*	0.7%	-90.0%	-17.7
Cc1ccc(Cl)cc1-n1ncc2c(NC3CCCCC3)ncnc21	/	/	14.6µM*	/	9.2µM*	/
C/C=C(/CCC1NCCc2c1[nH]c1ccccc21)[Si](C)(C)C (configuration not stated)	2.6%	?	2.91µM*	?	3.26µM*	-99.4*
CC(C)(C)C1CCc2nc(NC(=O)COc3ccc(F)cc3)sc2C1 (configuration not stated)	/	/	20.6µM*	/	?	/
